Results: PubChem BioAssay (Tox21)
Inconclusive results are not listed. Activity calls are given as the source filed them. Unless noted, calls come from the whole dose curve; as a rule, active = well fitted curve in the direction sought with a large enough effect in the repeat runs; inconclusive = weak or mixed curves; inactive = no such curve, though single readings can be large; an effect the other way counts as inactive or inconclusive.

Assays:
[1] = A CellTox Green Cytotoxicity Assay to monitor cytotoxicity in HepG2 cells - 8 hour (AID 1224890); note: nearly all actives have a fitted effect of over 45% in size; note: potency is the fitted concentration of half-maximal effect
Outline: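 HepG2, 600 cells/well premixed w/ CellTox Green; 5 h settle, 37 C/5% CO2; pintool cpd add (DMSO); 37 C, 40 h; fluorescence read at 0, 8, 16, 24, 32, 40 h.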

[2] = qHTS assay to identify small molecule antagonists of the estrogen receptor alpha (ER-alpha) signaling pathway using the BG1 cell line in the presence of 0.1 nM 17-beta-estradiol - cell viability counter screen (AID 1259241); note: nearly all actives have a fitted effect of over 40% in size; note: potency is the fitted concentration of half-maximal effect
Outline: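 Following 5 days in phenol red-free medium with charcoal-stripped serum, VM7Luc4E2 cells received test compounds alongside 0.1 nM 17beta-estradiol (final) at 37C for 22 hr. Live cells were then quantified via protease-substrate fluorescence.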

[3] = qHTS assay to identify small molecule phospholipidosis (PLD) inducers (AID 1259344; active = well fitted curve in the direction sought with a large enough effect; an effect the other way counts as inactive or inconclusive)
Outline: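 Image-based: LipidTOX Red pit count/intensity per well and per cell; HepG2, 24 h compound at 37 C, PFA fixation, Hoechst counterstain.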

[4] = qHTS assay to identify small molecule HDAC inhibitors (AID 1259364); note: potency is the fitted concentration of half-maximal effect;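 note: wild-type HCT-116 cells with endogenous class I/II HDAC activity; nearly all actives have a fitted effect of over 45% in size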
Outline: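 HCT-116 (wild type), 1,500 cells/well, overnight; compound 2 hr 37C 5% CO2; HDAC-Glo I/II reagent 30 min RT; luminescence readout.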

[5] = qHTS assay to identify small molecule agonists of the sonic hedgehog signaling (Shh) pathway - cell viability counter screen (AID 1259366); note: nearly all actives have a fitted effect of over 50% in size
Outline: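 Compounds in DMSO were pin-transferred onto 3T3 Gli1-Luc cells that had settled 4hr; plates then stood 24hr at 37C and 5% CO2. One hour before the end, CellTiter-Fluor was added and fluorescence recorded.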

[6] = qHTS assay to identify small molecule antagonists of the sonic hedgehog signaling (Shh) pathway - cell viability counter screen (AID 1259367); note: nearly all actives have a fitted effect of over 55% in size; note: potency is the fitted concentration of half-maximal effect
Outline: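 Tox21 library chemicals were tested on a Gli1-Luc NIH/3T3 clone (2,000 cells/well) stimulated by conditioned medium; viability was quantified as fluorescence from CellTiter-Fluor reagent added at 23 hr.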

[7] = qHTS assay to identify small molecule agonists of the sonic hedgehog signaling (Shh) pathway (AID 1259368; calls by dose curve; note: nearly all actives have a fitted effect of over 15% in size; note: potency is the fitted concentration of half-maximal effect)
Outline: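 Read-out: firefly luciferase luminescence from a Gli1 response element reporter stably integrated in NIH/3T3-derived 3T3Gli1-Luc cells, measured 30 min at room temperature after reagent addition. Compound exposure lasted 24 hr at 37 C, 5% CO2.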

[8] = biological target: Estrogen receptor beta (Homo sapiens) (UniProt Q92731); test: qHTS assay to identify small molecule agonists of the estrogen receptor beta (ER-beta) signaling pathway (AID 1259377; active = well fitted activation curve with a large enough effect in the signal ratio in the repeat runs, not every such curve was filed as active; the % refers to the signal ratio; note: potency is the fitted concentration of half-maximal effect)
Estrogen receptor beta (Homo sapiens), sequence (Q92731 whole entry, looked up): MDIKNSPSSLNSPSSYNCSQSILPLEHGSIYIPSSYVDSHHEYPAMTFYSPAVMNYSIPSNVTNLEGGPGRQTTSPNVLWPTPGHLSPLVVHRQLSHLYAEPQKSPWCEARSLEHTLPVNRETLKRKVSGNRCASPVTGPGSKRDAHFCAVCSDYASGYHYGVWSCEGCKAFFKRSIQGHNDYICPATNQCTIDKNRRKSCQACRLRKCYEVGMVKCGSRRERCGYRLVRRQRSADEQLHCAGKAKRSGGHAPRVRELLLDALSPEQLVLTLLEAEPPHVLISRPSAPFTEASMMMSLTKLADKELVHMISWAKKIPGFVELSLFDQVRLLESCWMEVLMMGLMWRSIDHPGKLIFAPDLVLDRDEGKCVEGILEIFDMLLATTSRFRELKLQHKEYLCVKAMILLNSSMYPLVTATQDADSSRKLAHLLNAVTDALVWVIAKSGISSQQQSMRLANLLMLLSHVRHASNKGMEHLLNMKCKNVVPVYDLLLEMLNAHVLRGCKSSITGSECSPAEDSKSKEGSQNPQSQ
Outline: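 qHTS in ER-beta-UAS-bla HEK293T cells: 6 hr settling, then 16 hr compound at 37C, then LiveBLAzer substrate 2 h at RT before fluorescence reading.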

[9] = qHTS assay to identify small molecule agonists of the androgen receptor (AR) signaling pathway in the presence of an antagonist - cell viability counter screen (AID 1259379); note: nearly all actives have a fitted effect of over 25% in size; note: potency is the fitted concentration of half-maximal effect
Outline: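 Viability counter screen: CellTiter-Fluor fluorescence, measured in the same wells as the luciferase read-out. MDA-kb2 cells, 3,000/well, with nilutamide at 3.0uM final and compounds at 15 concentrations, 16 hr at 37C, 0% CO2.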

[10] = qHTS assay to identify small molecule agonists of the estrogen receptor beta (ER-beta) signaling pathway - cell viability counter screen (AID 1259380); note: nearly all actives have a fitted effect of over 30% in size; note: potency is the fitted concentration of half-maximal effect
Outline: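 Luminescence read-out (CellTiter-Glo, 30 min, room temp) taken in the same wells as the beta-lactamase reporter assay; ER-beta-UAS-bla HEK293T cells exposed to DMSO-dissolved compounds for 16 hr at 37C in 2% charcoal-stripped FBS medium.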

[11] = qHTS assay to identify small molecule antagonists of the estrogen receptor beta (ER-beta) signaling pathway - cell viability counter screen (AID 1259382); note: nearly all actives have a fitted effect of over 55% in size; note: potency is the fitted concentration of half-maximal effect
Outline: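 Luminescent ATP read-out (CellTiter-Glo, 30 min, RT) taken in the same wells as the bla reporter assay. HEK293T ER-beta-UAS-bla cells in 2% charcoal-stripped FBS were exposed to compounds with 1nM E2 for 16 hr at 37C.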

[12] = qHTS assay to identify small molecule agonists or antagonists of the thyroid stimulating hormone receptor (TSHR) signaling pathway - wild type cell line counter screen (AID 1259384; calls by dose curve)
Outline: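 Wild-type Hek293 cells, 800/well, 18 h at 37C, then compound with Ro20-1724 for 30 min RT. cAMP by HTRF (cAMP-d2/anti-cAMP cryptate), 1 h RT, fluorescence read. 15 concentrations, triplicates.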

[13] = qHTS assay to identify small molecule HDAC inhibitors - cell viability counter screen (AID 1259365); note: series mostly up to about 92 µM; nearly all actives have a fitted effect of over 50% in size
Outline: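 HCT-116 wild-type, overnight attachment; 2hr drug exposure, 37C; CellTiter-Glo luminescent ATP readout after 30min RT.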

[14] = biological target: Estrogen receptor beta (Homo sapiens) (UniProt Q92731); test: qHTS assay to identify small molecule antagonists of the estrogen receptor beta (ER-beta) signaling pathway (AID 1259378; active = well fitted inhibition curve with a large enough effect in the signal ratio in the repeat runs, not every such curve was filed as active; the % refers to the signal ratio; note: potency is the fitted concentration of half-maximal effect)
Outline: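 ER-beta-UAS-bla HEK293T cells in 2% charcoal-stripped FBS medium treated with compound plus 1nM final 17-beta-estradiol for 16 hr at 37C. Beta-lactamase reporter read by FRET substrate fluorescence after 2 hours at room temperature.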

[15] = biological target: Estrogen receptor (Homo sapiens) (UniProt P03372); test: qHTS assay to identify small molecule agonists of the estrogen receptor alpha (ER-alpha) signaling pathway in the presence of an antagonist (AID 1259383; calls by dose curve; note: nearly all actives have a fitted effect of over 15% in size; note: potency is the fitted concentration of half-maximal effect; for activation: top concentration of the series differs between compounds)
Estrogen receptor (Homo sapiens), sequence (P03372 whole entry, looked up): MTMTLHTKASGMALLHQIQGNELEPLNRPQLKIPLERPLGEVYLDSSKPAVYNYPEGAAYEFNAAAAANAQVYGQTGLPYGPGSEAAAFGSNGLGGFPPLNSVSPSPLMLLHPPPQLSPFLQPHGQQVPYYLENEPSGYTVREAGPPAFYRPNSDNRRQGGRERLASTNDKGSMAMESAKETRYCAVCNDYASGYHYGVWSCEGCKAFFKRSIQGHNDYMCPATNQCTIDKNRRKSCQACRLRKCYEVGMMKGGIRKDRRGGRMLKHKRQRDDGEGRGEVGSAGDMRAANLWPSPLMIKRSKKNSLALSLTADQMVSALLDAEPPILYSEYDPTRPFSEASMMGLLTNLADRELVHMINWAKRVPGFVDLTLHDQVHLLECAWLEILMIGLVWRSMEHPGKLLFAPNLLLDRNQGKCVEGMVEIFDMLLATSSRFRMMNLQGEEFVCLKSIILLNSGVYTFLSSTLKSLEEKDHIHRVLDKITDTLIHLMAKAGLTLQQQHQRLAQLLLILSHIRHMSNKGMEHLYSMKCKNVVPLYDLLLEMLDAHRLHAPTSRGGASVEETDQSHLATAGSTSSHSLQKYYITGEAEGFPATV
Outline: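 Luciferase luminescence (ONE-Glo, 30min at room temperature) measured in VM7Luc4E2 cells after 22hr compound exposure at 15 concentrations, with 10.0nM ICI-182,780 final present; cells express endogenous ER-alpha and carry four EREs upstream of luciferase.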

[16] = biological target: Androgen receptor (Homo sapiens) (UniProt P10275); test: qHTS assay to identify small molecule antagonists of the androgen receptor (AR) signaling pathway using the MDA cell line in the presence of 0.5 nM R1881 (AID 1259243); note: potency is the fitted concentration of half-maximal effect; nearly all actives have a fitted effect of over 50% in size
Androgen receptor (Homo sapiens), sequence (P10275 whole entry, looked up): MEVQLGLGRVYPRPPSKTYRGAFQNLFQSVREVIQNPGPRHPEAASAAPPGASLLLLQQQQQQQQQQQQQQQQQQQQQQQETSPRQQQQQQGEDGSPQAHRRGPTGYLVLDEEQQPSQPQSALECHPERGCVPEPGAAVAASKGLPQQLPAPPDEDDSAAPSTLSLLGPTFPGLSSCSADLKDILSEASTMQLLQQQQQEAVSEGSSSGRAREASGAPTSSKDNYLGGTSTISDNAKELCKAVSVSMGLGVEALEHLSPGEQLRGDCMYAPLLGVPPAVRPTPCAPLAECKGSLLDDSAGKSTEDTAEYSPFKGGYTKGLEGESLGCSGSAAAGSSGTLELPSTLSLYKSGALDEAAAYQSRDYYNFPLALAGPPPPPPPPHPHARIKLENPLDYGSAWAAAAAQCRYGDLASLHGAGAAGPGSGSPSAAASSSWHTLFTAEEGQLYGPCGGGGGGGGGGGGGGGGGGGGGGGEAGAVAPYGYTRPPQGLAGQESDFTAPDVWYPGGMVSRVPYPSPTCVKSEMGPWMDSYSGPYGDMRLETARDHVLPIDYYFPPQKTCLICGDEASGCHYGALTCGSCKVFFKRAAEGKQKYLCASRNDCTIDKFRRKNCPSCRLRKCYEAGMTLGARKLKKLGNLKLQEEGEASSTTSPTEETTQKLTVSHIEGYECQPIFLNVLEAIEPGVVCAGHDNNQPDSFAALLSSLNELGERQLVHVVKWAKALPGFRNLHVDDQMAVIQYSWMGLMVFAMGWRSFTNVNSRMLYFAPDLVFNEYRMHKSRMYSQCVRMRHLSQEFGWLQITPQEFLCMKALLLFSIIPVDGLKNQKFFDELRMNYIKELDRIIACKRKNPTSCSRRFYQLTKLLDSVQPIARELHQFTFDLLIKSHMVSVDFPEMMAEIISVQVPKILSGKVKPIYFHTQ
Outline: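 MDA-kb2, MMTV-luc (AR/GR elements); 3,000 cells/well; cpd + 0.5 nM R1881 final; 16 hr 37C, 0% CO2; ONE-Glo 30 min RT; luminescence.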

[17] = qHTS assay to identify small molecule antagonists of the sonic hedgehog signaling (Shh) pathway (AID 1259369; calls by dose curve; note: nearly all actives have a fitted effect of over 45% in size; note: potency is the fitted concentration of half-maximal effect)
Outline: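 Luminescence readout: firefly Luc under Gli1 response element in 3T3Gli1-Luc cells (NIH/3T3 clone). Antagonist mode, stimulation by conditioned medium; compound exposure 24hr at 37 C, 5% CO2.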

[18] = biological target: Androgen receptor (Homo sapiens) (UniProt P10275); test: qHTS assay to identify small molecule agonists of the androgen receptor (AR) signaling pathway in the presence of an antagonist (AID 1259381; calls by dose curve; note: nearly all actives have a fitted effect of over 15% in size)
Outline: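 Luciferase read-out (ONE-Glo, 30min room temperature) in MDA-kb2 MMTV-reporter cells; agonist mode run in presence of AR antagonist nilutamide, 3.0uM final. Compounds tested as 15-point series, 16hr exposure at 37C, 0% CO2.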

[19] = biological target: Estrogen receptor (Homo sapiens) (UniProt P03372); test: qHTS assay to identify small molecule antagonists of the estrogen receptor alpha (ER-alpha) signaling pathway using the BG1 cell line in the presence of 0.1 nM 17-beta-estradiol (AID 1259244); note: nearly all actives have a fitted effect of over 50% in size
Outline: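 Luminescence after ONE-Glo (30 min, room temperature) measured ERE-luciferase activity in VM7Luc4E2 cells treated 22 h with compound and 0.1 nM final 17beta-estradiol as stimulator.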

Measured: Potency

CC1(C)[C@@H](OC(=O)CCC(=O)O)CC[C@]2(C)[C@H]3C(=O)C=C4[C@@H]5C[C@@](C)(C(=O)O)CC[C@]5(C)CC[C@@]4(C)[C@]3(C)CC[C@@H]12
not listed: [13] | [14] | [15] | [16] | [17] | [18] | [19]
inactive: all other assays above

Oc1c(I)cc(I)c2cccnc12
active: [14] 6.68 µM
inactive: [1] | [2] | [3] | [4] | [13] | [5] | [6] | [11] | [15] | [12]

C[C@@H](O[C@H]1OCCN(Cc2n[nH]c(=O)[nH]2)[C@H]1c1ccc(F)cc1)c1cc(C(F)(F)F)cc(C(F)(F)F)c1
inactive: [2] | [4] | [8] | [18] | [12]
active: [1] 16.9 µM | [16] 29.8 µM | [17] 13.3 µM | [10] 26.6 µM | [11] 29.8 µM

CCCCCCCCCI
not listed: [3] | [12] | [16] | [18]
inactive: all other assays above

CC1=C(CC=O)C(C)(C)CCC1
not listed: [3] | [14] | [15] | [16] | [18] | [19]
inactive: all other assays above

CCN(CC)CCNC(=O)COc1ccc(OC)cc1
not listed: [12] | [16] | [18]
inactive: all other assays above

CN1C(=O)c2ccccc2C1=O
active: [17] 43.3 µM
not listed: [6] | [8] | [14] | [15] | [16] | [18] | [19]
inactive: all other assays above

Oc1ccc(Cl)c2cccnc12
active: [16] 10.6 µM | [6] 3.35 µM | [17] 0.596 µM
not listed: [5] | [8] | [10] | [14] | [19]
inactive: all other assays above

O=C(O)c1cccc(-c2noc(-c3ccccc3F)n2)c1
inactive: [1] | [2] | [3] | [5] | [6] | [9] | [12]
active: [4] 0.422 µM | [17] 0.237 µM | [10] 26.6 µM

Brc1cc2ccccc2c2ccccc12
active: [10] 30.9 µM
not listed: [3] | [8] | [9] | [12] | [14] | [16] | [18]
inactive: all other assays above

O=C(O)CCCCCCCCCCCBr
active: [4] 24.4 µM
not listed: [3] | [10] | [12] | [13] | [16] | [17] | [18]
inactive: all other assays above

C=C(C)C(=O)OCCCCCCCCCCCCC
not listed: [3] | [16] | [18]
inactive: all other assays above

Cc1cc2c(OCC(CNC(C)(C)C)OC(=O)c3ccccc3)cccc2[nH]1 (stereo not given)
active: [17] 8.41 µM
not listed: [9] | [13] | [16] | [18]
inactive: all other assays above

COC(=O)CCS
not listed: [3] | [16] | [18]
inactive: all other assays above

Nc1ccc(N=Nc2ccccc2)c(N)c1
inactive: [1] | [19] | [13] | [17] | [15]
active: [2] 26.7 µM | [4] 1.5 µM | [7] 1.34 µM | [9] 26.7 µM | [10] 26.7 µM

C=C(C)C(=O)OCCOCCOC(=O)C(=C)C
not listed: [3] | [12] | [14] | [16] | [18]
inactive: all other assays above

CC1(C)S[C@@H]2[C@H](NC(=O)C(c3ccccc3)S(=O)(=O)O)C(=O)N2[C@H]1C(=O)O (stereo not given in full)
not listed: [8] | [14] | [16] | [18]
inactive: all other assays above

C/C=C(/C(=C/C)c1ccc(O)cc1)c1ccc(O)cc1
inactive: [2] | [3] | [4] | [5] | [7] | [9] | [10] | [11] | [12]
active: [1] 15.1 µM | [8] 0.0019 µM | [15] 0.015 µM
